Results filed as inconclusive are left out. Calls of active or inactive are those of the source. Calls come from the whole dose curve; as a rule, active = well fitted inhibition curve with a large enough effect; inconclusive = small, poorly fitted or top-dose-only effect; inactive = flat fitted curve, though single readings scatter.
Key:
Experiment in all cases: qHTS profiling for inhibitors of Plasmodium falciparum proliferation (AID 504749); note: nearly all actives have a fitted effect of over 60% in size
Details in all cases: P. falciparum in erythrocytes, SYBR Green DNA, 72 h; series mostly up to 28.7 µM
AS120 = test system: AS120
In short: (§1)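 In a 72 h erythrocytic culture (37 C, humidified, 5% CO2) at 2.5% hematocrit and 0.3% starting parasitemia, compounds were tested; SYBR Green I in detergent lysis buffer stained parasite DNA overnight.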

ATS189 = test system: ATS189
In short: as §1

CP201 = test system: CP201
In short: as §1

CP211 = test system: CP211
In short: as §1

CP215 = test system: CP215
In short: as §1

CP262 = test system: CP262
In short: as §1

CP266 = test system: CP266
In short: as §1

CP268 = test system: CP268
In short: as §1

CP269 = test system: CP269
In short: as §1

CP297 = test system: CP297
In short: as §1

CP305 = test system: CP305
In short: as §1

CP315 = test system: CP315
In short: as §1

CP325 = test system: CP325
In short: as §1

CP329 = test system: CP329
In short: as §1

CP335 = test system: CP335
In short: as §1

DIV14 = test system: DIV14
In short: as §1

DIV17 = test system: DIV17
In short: as §1

DIV30 = test system: DIV30
In short: as §1

GB4 = test system: GB4
In short: as §1

PC26 = test system: PC26
In short: as §1

Measured: Potency

CC(=O)OC1CC2CCC1(C)C2(C)C (stereo not given)
inactive: all assays above
